According to the supplement of paper PMC9262897, “Low-cost anti-mycobacterial drug discovery using engineered E. coli” (Nature Communications, 2022):
Counter-ions that a name gives are not always drawn. ± gives the standard deviation of the averaged measurements.

How the values were obtained:
Experiment in all cases: growth (OD600 after 10 h); higher = more growth (less inhibition)
[1] = tested on: E. coli TESEC Alr+ wild-type control; settings: compound 0.1 mM; raw OD600 reference: median of DMSO wells 0.241, cell-free background 0.041
Procedure: (§1)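 TESEC Mtb Alr E. coli, or the Alr+ wild-type control, in 384-well plates with Prestwick library compounds at 0.1 mM and 1% DMSO, across arabinose induction levels of 1E3 to 1E7 nM. Growth is read as OD600 after 10 h at 37 °C in triplicate biological replicates.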

E. coli TESEC Mtb Alr [2] = settings: compound 0.1 mM
Procedure: as §1

E. coli TESEC Mtb Asd = settings: compound 0.1 mM
Procedure: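 TESEC E. coli strains in which the native enzyme is deleted and replaced by arabinose-inducible Mtb Asd, DapB, CysH or TrpD, each grown in its selective medium. Strains were screened against the Prestwick library at 0.1 mM and 1% DMSO in 384-well format at low and high arabinose induction. Growth is read as OD600 after 10 h in triplicate.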

[3] = tested on: E. coli TESEC Alr+ wild-type control; settings: compound 0.1 mM; raw OD600 reference: median of DMSO wells 0.49, cell-free background 0.052
Procedure: (§2)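 TESEC Mtb Alr E. coli (ΔaraC ΔtolC ΔentC Δalr ΔdadX, arabinose-inducible Mtb Alr) or the Alr+ wild-type control strain, grown in defined M9-fructose medium without D-alanine in 96-well plates with Prestwick library compounds at 0.1 mM and 1% DMSO. Low Alr induction is 0.1 µM arabinose and high induction is 10 mM arabinose.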

E. coli TESEC Mtb Alr [4] = settings: compound 0.1 mM; remark: listed apart in the source
Procedure: as §2

[5] = arabinose 1000 nM, raw OD600 reference: median of DMSO wells 0.294, cell-free background 0.041
[6] = arabinose 10000 nM, raw OD600 reference: median of DMSO wells 0.264, cell-free background 0.041
[7] = arabinose 100000 nM, raw OD600 reference: median of DMSO wells 0.201, cell-free background 0.041
[8] = arabinose 1000000 nM, raw OD600 reference: median of DMSO wells 0.193, cell-free background 0.041
[9] = arabinose 10000000 nM, raw OD600 reference: median of DMSO wells 0.146, cell-free background 0.041
[10] = arabinose induction (level): High, raw OD600 reference: median of DMSO wells 0.331, cell-free background 0.041
[11] = arabinose induction (level): Low, raw OD600 reference: median of DMSO wells 0.417, cell-free background 0.041
[12] = arabinose 100 nM, raw OD600 reference: median of DMSO wells 0.413, cell-free background 0.052
[13] = arabinose 10000000 nM, raw OD600 reference: median of DMSO wells […], cell-free background 0.052

Row | SMILES | growth [1] | growth (E. coli TESEC Mtb Alr [2]; [5]) | growth (E. coli TESEC Mtb Alr [2]; [6]) | growth (E. coli TESEC Mtb Alr [2]; [7]) | growth (E. coli TESEC Mtb Alr [2]; [8]) | growth (E. coli TESEC Mtb Alr [2]; [9]) | growth (E. coli TESEC Mtb Asd; [10]) | growth (E. coli TESEC Mtb Asd; [11]) | growth [3] | growth (E. coli TESEC Mtb Alr [4]; [12]) | growth (E. coli TESEC Mtb Alr [4]; [13])
1 | Nc1nc(Cl)nc2c1ncn2[C@H]1C[C@H](O)[C@@H](CO)O1 [Cladribine] | 0.263 ± 0.14 | 0.165 ± 0.0084 | 0.0701 ± 0.0033 | 0.118 ± 0.018 | 0.0623 ± 0.0011 | 0.07457 ± 0.00035 | 0.409 ± 0.08 | 0.217 ± 0.015 | 0.577 ± 0.12 | 0.42 ± 0.0056 | 0.219 ± 0.031
2 | COCC1=C(C(=O)OC(C)OC(=O)OC(C)C)N2C(=O)[C@@H](NC(=O)/C(=N\OC)c3csc(N)n3)[C@H]2SC1 (stereo partly specified) [Cefpodoxime proxetil] | 0.2132 ± 0.002 | 0.116 ± 0.0091 | 0.0588 ± 0.0019 | 0.22 ± 0.011 | 0.166 ± 0.008 | 0.165 ± 0.0036 | 0.215 ± 0.051 | 0.179 ± 0.034 | 0.425 ± 0.044 | 0.0545 ± 0.0063 | 0.278 ± 0.016
3 | CN1CCC(=C2c3ccccc3CC(=O)c3sccc32)CC1 [Ketotifen fumarate] | 0.196 ± 0.0062 | 0.254 ± 0.0091 | 0.246 ± 0.01 | 0.206 ± 0.032 | 0.131 ± 0.0024 | 0.143 ± 0.0042 | 0.198 ± 0.036 | 0.39 ± 0.042 | 0.54 ± 0.048 | 0.405 ± 0.0086 | 0.303 ± 0.017
4 | CCOc1ccc2c(c1)C(C)=CC(C)(C)N2 [Ethoxyquin] | 0.183 ± 0.0075 | 0.283 ± 0.015 | 0.249 ± 0.007 | 0.192 ± 0.017 | 0.118 ± 0.0015 | 0.227 ± 0.067 | 0.353 ± 0.083 | 0.305 ± 0.042 | 0.3809 ± 0.0031 | 0.408 ± 0.0097 | 0.167 ± 0.068
5 | NS(=O)(=O)c1cc(C2(O)NC(=O)c3ccccc32)ccc1Cl (stereo unspecified) [Chlorthalidone] | 0.223 ± 0.0025 | 0.285 ± 0.012 | 0.255 ± 0.0039 | 0.193 ± 0.0099 | 0.168 ± 0.003 | 0.144 ± 0.0027 | 0.393 ± 0.037 | 0.462 ± 0.078 | 0.545 ± 0.05 | 0.415 ± 0.01 | 0.3322 ± 0.002
6 | CC1(C)O[C@@H]2C[C@H]3[C@@H]4C[C@H](F)C5=CC(=O)C=C[C@]5(C)[C@H]4[C@@H](O)C[C@]3(C)[C@]2(C(=O)CO)O1 [Flunisolide] | 0.204 ± 0.015 | 0.297 ± 0.0098 | 0.261 ± 0.0019 | 0.192 ± 0.011 | 0.159 ± 0.0049 | 0.138 ± 0.0048 | 0.342 ± 0.064 | 0.458 ± 0.025 |  | 0.4 ± 0.0095 | 0.335 ± 0.012
7 | C#CCN(C)CCCOc1ccc(Cl)cc1Cl [Clorgyline hydrochloride] | 0.14 ± 0.0066 | 0.168 ± 0.0046 | 0.175 ± 0.0062 | 0.174 ± 0.0076 | 0.0744 ± 0.0031 | 0.133 ± 0.011 | 0.25 ± 0.093 | 0.21 ± 0.04 | 0.458 ± 0.027 | 0.392 ± 0.0072 | 0.222 ± 0.016
8 | CCS(=O)(=O)CCn1c([N+](=O)[O-])cnc1C [Tinidazole] | 0.237 ± 0.0086 | 0.286 ± 0.011 | 0.256 ± 0.0041 | 0.198 ± 0.0079 | 0.169 ± 0.0069 | 0.139 ± 0.005 | 0.345 ± 0.048 | 0.405 ± 0.013 | 0.521 ± 0.092 | 0.402 ± 0.0095 | 0.315 ± 0.0068
9 | CCN(CC)CCNC(C(=O)OCCC(C)C)c1ccccc1 (stereo unspecified) [Camylofine chlorhydrate] | 0.198 ± 0.0073 | 0.254 ± 0.0087 | 0.261 ± 0.0027 | 0.208 ± 0.017 | 0.156 ± 0.0056 | 0.148 ± 0.0031 | 0.228 ± 0.046 | 0.372 ± 0.11 |  | 0.406 ± 0.012 | 0.341 ± 0.012
10 | C=CCOC(Cn1ccnc1)c1ccc(Cl)cc1Cl (stereo unspecified) [Enilconazole] | 0.0491 ± 0.0028 | 0.0495 ± 0.0068 | 0.0424 ± 0.00087 | 0.0459 ± 0.0018 | 0.043 ± 0.0011 | 0.0488 ± 0.0025 | 0.0691 ± 0.01 | 0.0619 ± 0.0052 |  | 0.193 ± 0.0082 | 0.0627 ± 0.0022
11 | O=C1c2ccccc2S(=O)(=O)N1CCCCN1CCN(c2ncccn2)CC1 [Ipsapirone] | 0.206 ± 0.0034 | 0.256 ± 0.015 | 0.249 ± 0.0074 | 0.171 ± 0.0059 | 0.154 ± 0.007 | 0.141 ± 0.0076 | 0.226 ± 0.048 | 0.389 ± 0.064 |  | 0.4 ± 0.0047 | 0.313 ± 0.012
12 | Cc1cc(C(C)(C)C)c(O)c(C)c1CC1=NCCN1 [Oxymetazoline hydrochloride] | 0.236 ± 0.0092 | 0.302 ± 0.0066 | 0.263 ± 0.014 | 0.196 ± 0.011 | 0.17 ± 0.011 | 0.165 ± 0.011 | 0.372 ± 0.07 | 0.416 ± 0.035 | 0.514 ± 0.062 | 0.414 ± 0.013 | 0.328 ± 0.011
13 | CC(C)NCC(O)c1ccc(NS(C)(=O)=O)cc1 (stereo unspecified) [Sotalol hydrochloride] | 0.163 ± 0.0095 | 0.206 ± 0.0064 | 0.254 ± 0.0096 | 0.173 ± 0.025 | 0.138 ± 0.0027 | 0.142 ± 0.0089 | 0.242 ± 0.084 | 0.377 ± 0.056 | 0.433 ± 0.0053 | 0.402 ± 0.012 | 0.359 ± 0.025
14 | O=C(OCCOCCO)c1ccccc1Nc1cccc(C(F)(F)F)c1 [Etofenamate] | 0.0458 ± 0.00036 | 0.0491 ± 0.0032 | 0.0483 ± 0.00084 | 0.049 ± 0.0019 | 0.0472 ± 0.002 | 0.0499 ± 0.0013 | 0.0525 ± 0.0012 | 0.0509 ± 0.0012 |  | 0.185 ± 0.19 | 0.0516 ± 0.0022
15 | Nc1nc(O)c2ncn(CCC(CO)CO)c2n1 [Penciclovir] | 0.25 ± 0.0069 | 0.31 ± 0.013 | 0.262 ± 0.0029 | 0.24 ± 0.042 | 0.18 ± 0.011 | 0.1665 ± 0.0015 | 0.228 ± 0.033 | 0.329 ± 0.033 | 0.455 ± 0.03 | 0.411 ± 0.0086 | 0.36 ± 0.021
16 | CCOC(=O)/C=C(C)/C=C/C=C(C)/C=C/c1c(C)cc(OC)c(C)c1C [Etretinate] | 0.242 ± 0.0089 | 0.308 ± 0.015 | 0.257 ± 0.011 | 0.211 ± 0.0087 | 0.161 ± 0.0097 | 0.151 ± 0.0019 | 0.257 ± 0.042 | 0.341 ± 0.025 |  | 0.41 ± 0.0092 | 0.344 ± 0.014
17 | CO[C@@H]1[C@@H](O[C@@H]2O[C@H](C)[C@@H](O[C@H]3C[C@@](C)(O)[C@@H](OC(=O)CC(C)C)[C@H](C)O3)[C@H](N(C)C)[C@H]2O)[C@@H](CC=O)C[C@@H](C)[C@@H](O)/C=C/C=C/C[C@@H](C)OC(=O)C[C@H]1OC(C)=O [Josamycin] | 0.04167 ± 0.00025 | 0.04093 ± 5.8e-05 | 0.0406 ± 0.00026 | 0.04147 ± 0.00015 | 0.04073 ± 0.00029 | 0.04137 ± 5.8e-05 | 0.0609 ± 0.0067 | 0.0594 ± 0.0064 | 0.0528 ± 0.0019 | 0.0755 ± 0.021 | 0.0519 ± 0.00093
18 | Cc1c(Cl)cccc1Nc1ccccc1C(=O)O [Tolfenamic acid] | 0.0444 ± 0.0007 | 0.0448 ± 0.0007 | 0.0413 ± 0.0001 | 0.0477 ± 0.0013 | 0.0424 ± 0.00053 | 0.0598 ± 0.0014 | 0.0513 ± 0.0022 | 0.052 ± 0.004 |  | 0.0964 ± 0.065 | 0.0536 ± 0.0002
